ssDAF12 agonist: S. stercoralis DAF-12 nuclear receptor activators, primary screen, cell-based, luminescence, HEK293, GRIP1 co-expression, lit1-tk-luc. Nuclear hormone receptor DAF-12 (Strongyloides stercoralis). AID 652126, 2013. actives 1% (n = 370,000). HEK293 ssDAF-12/GRIP1 lit1-tk-luc reporter; % of 3 µM dafachronic acid response. activation, % at 6.8 µM;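 active = activation above the mean over all tested compounds plus 3 SD, cut at about 0.9% in these data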
DAX1 inh-1: DAX1 (NR0B1) inhibitors on StAR promoter, primary screen, cell-based, luminescence, SF-1 (NR5A1), full-length DAX-1; HEK293T StAR-luciferase reporter, SF-1/DAX-1 repression relief; inhibition, % at 6.8 µM; actives 1.1% (n = 370,000); AID 652010, 2013;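 active = inhibition above the mean over all tested compounds plus 3 SD, cut at about 3.6% in these data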;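 note: higher inhibition means more luminescence from relief of DAX-1 repression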
hgDAF-12 ag: H. glycines DAF-12 receptor agonists, primary screen, cell-based, luminescence, HEK293, GAL4 fusion, UAS-luciferase | activation, % at 6.8 µM | actives 1.8% (n = 370,000) | HEK293 GAL4-hgDAF12 UAS-luciferase reporter, agonist luminescence; normalized to butyrate control | Nuclear hormone receptor DAF-12 (Heterodera glycines), GAL4 fusion;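 active = activation above a cutoff set at the mean of all screened compounds plus 3 SD, cut at about 10% in these data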
DAX1 inh-2: DAX1 (NR0B1) inhibitors, primary screen, cell-based, HEK293, Gal4-DAX1, luciferase luminescence; HEK293 Gal4-DAX1 luciferase reporter; inhibition, % at 6.75 µM; AID 504766, 2011; actives 0.99% (n = 340,000); Nuclear receptor subfamily 0 group B member 1 (Homo sapiens), P51843;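 active = inhibition above the mean over all tested compounds plus 3 SD, cut at about 4.2% in these data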;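 note: inhibition shows as a rise in luminescence from relieved DAX1 repression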
hcDAF12 agonist: H. contortus DAF-12 nuclear receptor activators, primary screen, cell-based, luminescence, HEK293, lit1-tk-luc reporter; HEK293 hcDAF-12 lit1-tk-luc reporter; 0% DMSO, 100% Δ7-dafachronic acid; activation, % at 6.8 µM; actives 1.4% (n = 370,000); AID 652067, 2013;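 active = activation above the mean of all tested compounds plus 3 SD, cut at about 5.5% in these data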
LXRb hcDAF ctr: LXR agonists, Gal4 luciferase reporter, confirmation, counter-screen for hcDAF-12 agonist project, cell-based, luminescence, HEK293, H. contortus campaign; shares compounds with hcDAF12 agonist; HEK293 Gal4-LXR tk-luc reporter, 24 h; normalized: DMSO 0%, positive control 100%; activation, % at 6.8 µM; 3,400 tested, under 10 active;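 active = mean percent activation of the reporter above a cutoff set as the average over tested compounds plus their standard deviation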
Target sequence (P55055 whole entry, looked up, the tested form may be a part): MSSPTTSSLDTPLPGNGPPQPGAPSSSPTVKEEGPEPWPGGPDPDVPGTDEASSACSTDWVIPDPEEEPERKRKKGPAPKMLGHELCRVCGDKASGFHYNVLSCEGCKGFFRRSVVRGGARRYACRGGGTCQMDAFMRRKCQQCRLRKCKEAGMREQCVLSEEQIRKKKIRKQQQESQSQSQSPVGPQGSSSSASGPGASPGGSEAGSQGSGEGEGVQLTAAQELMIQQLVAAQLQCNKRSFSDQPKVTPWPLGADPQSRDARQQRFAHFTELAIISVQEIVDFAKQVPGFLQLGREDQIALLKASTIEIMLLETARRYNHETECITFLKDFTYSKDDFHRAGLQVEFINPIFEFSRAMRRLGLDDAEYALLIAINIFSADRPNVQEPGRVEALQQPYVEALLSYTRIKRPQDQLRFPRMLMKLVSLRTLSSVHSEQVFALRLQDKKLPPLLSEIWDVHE
hcDAF12 conf: H. contortus DAF-12 receptor agonists, confirmation, cell-based, luminescence, HEK293, lit1-tk-luc, triplicate; shares compounds with hcDAF12 agonist; AID 743032, 2013; activation, % at 6.8 µM; HEK293 hcDAF-12 lit1-tk-luc reporter; % of Δ7-dafachronic acid response; actives 61% (n = 3,400);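 active = mean activation across triplicate tests above the threshold derived from the earlier primary screen, cut at about 5.5% in these data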
hgDAF12 ag: H. glycines DAF-12 receptor agonists, confirmation, cell-based, luminescence, HEK293, GAL4-LBD fusion; actives 80% (n = 3,300); activation, % at 6.8 µM; AID 743050, 2013; shares compounds with hgDAF-12 ag; HEK293 GAL4-hgDAF12 luciferase reporter, agonist mode; percent of butyrate response;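 active = mean activation over triplicate wells above the hit cutoff derived from the earlier primary screen, cut at about 11% in these data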
LXRb DAF12 ctr: LXR agonists, Gal4 luciferase reporter, confirmation, counter-screen for hgDAF-12 agonist project, cell-based, luminescence, HEK293, H. glycines campaign; 3,300 tested, under 10 active; 24 h; shares compounds with hgDAF-12 ag; AID 743051, 2013; activation, % at 6.8 µM;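 active = mean activation of the triplicate above a set limit carried over from the primary screen, none filed active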
Numbers stand for hits; . = inactive; / = no result shown. This is a sample that favours compounds with a hit; in the whole collection about 4.1% have one here.

SMILES	ssDAF12 agonist	DAX1 inh-1	hgDAF-12 ag	DAX1 inh-2	hcDAF12 agonist	LXRb hcDAF ctr	hcDAF12 conf	hgDAF12 ag	LXRb DAF12 ctr
COP(=O)(O)C(COCCC(CC(C)C)NC(=O)OCc1ccccc1[N+](=O)[O-])NC(=O)OCc1ccccc1 (stereo unspecified)	.	/	.	/	.	/	/	/	/
CCOC1=C2CN(S(=O)(=O)c3ccc(C)cc3)[C@H](c3ccccc3)C[C@@H]2N(S(=O)(=O)c2ccc(Br)cc2)[C@H](c2ccccc2)C1	.	.	.	/	.	/	/	/	/
O=C(Nc1ccccc1C(F)(F)F)c1cc(-c2cccc(O)c2)on1	.	.	.	.	.	/	/	/	/
COc1ccc2cc(-c3ccccc3)ncc2c1	1.8	.	16	.	13	.	14	20	.
CC(C)C[C@H]1COc2cc(N3CCOCC3)ccc2S(=O)(=O)N1	.	.	.	/	.	/	/	/	/
Cc1ccc(-c2nc3ccccc3[nH]2)s1	1.9	3.8	20	.	7.9	.	8.2	19	.
Cc1nc(-c2coc3cc(O)c(C)cc3c2=O)cs1	.	.	13	.	10	.	10.0	15	.
O=C1CC(c2ccccc2)Sc2nc3ccccc3n21 (stereo unspecified)	1.1	4.0	19	.	6.9	.	7.3	12	.
O=C(N=Nc1c(O)[nH]c2ccccc12)c1ccco1	.	.	19	4.4	9.8	.	10	17	.
COc1cccc(N2CCN(CC(=O)NCc3c(F)cccc3F)CC2)c1	.	.	.	/	.	/	/	/	/
CCOc1ccc(-n2c(SCC(=O)c3ccc4ccccc4c3)nnc2-c2cccc(Cl)c2)cc1	.	.	.	/	.	/	/	/	/
CC(=O)N1CCN(C2=NC(=O)C(=C3CCCCC3)S2)CC1	.	.	.	.	.	/	/	/	/
CN(C)c1ccc(C(C(=O)NCc2ccccc2)N(Cc2cccnc2)C(=O)c2snc(C(N)=O)c2N)cc1 (stereo unspecified)	.	.	.	.	.	/	/	/	/
Cc1ccc(-c2nnc(NC3CCCC3)s2)cc1	.	.	15	.	9.2	.	.	19	.
COc1ccc2oc(C(=O)c3ccccc3)c(N)c2c1	.	.	15	/	7.4	.	6.7	20	.
O=C(Nn1c(COc2ccccc2)nc2ccccc2c1=O)C(Cl)(Cl)Cl	.	.	.	.	.	/	/	/	/
CC(=O)Nc1sc2c(c1-c1nc3ccccc3s1)CCOC2	.	/	.	/	.	/	/	/	/
Cc1ccc(C)c(OCC(=O)N2CCN(c3ncccn3)CC2)c1	.	.	.	.	.	/	/	/	/
Cc1cc2nc(-c3cccnc3SCC(=O)NCc3ccco3)[nH]c2cc1C	1.3	.	13.9	.	11.2	.	9.1	25.1	.
CN/N=C(\Cc1nc2ccccc2[nH]1)c1ccc([N+](=O)[O-])cc1	.	.	.	.	7.0	.	7.8	/	/
S=C(Nc1ccccc1)Nc1ccc2cn[nH]c2c1	.	.	.	.	.	/	/	/	/
COc1ccccc1NCc1nc2ccccc2n1C	1.3	/	16	/	11	.	8.7	18	.
CC(=O)Nc1nc2ncccn2c1-c1ccc(C)cc1	.	.	.	/	.	/	/	/	/
O=C(Nc1cccc(F)c1)c1ccc2ncsc2c1	/	/	/	.	/	/	/	/	/
Nc1c(C(=O)NCC(O)c2ccccc2)cnn1-c1ccccc1 (stereo unspecified)	.	.	18	/	6.6	.	6.2	14	.
SMILES	ssDAF12 agonist	DAX1 inh-1	hgDAF-12 ag	DAX1 inh-2	hcDAF12 agonist	LXRb hcDAF ctr	hcDAF12 conf	hgDAF12 ag	LXRb DAF12 ctr
O=C(Nc1nc2ccc(F)cc2s1)c1cccs1	2.7	.	17.8	.	19.3	.	8.1	19.0	.
Cc1ccc(-c2nc(-c3nccc4ccccc34)oc2-c2ccccc2)cc1	.	.	17.2	.	7.7	.	9.5	16.2	.
Cc1cc(C)c(C2=NOC3c4ccccc4OCC23)c(C)c1 (stereo unspecified)	.	.	.	/	.	/	/	/	/
CSc1nnc(-c2ccc([N+](=O)[O-])cc2)o1	.	.	.	.	.	/	/	/	/
CC(C)(C)NC(=O)C(c1cccnc1)N(C(=O)c1cnc[nH]1)c1ccc(C(C)(C)C)cc1 (stereo unspecified)	.	/	.	/	.	/	/	/	/
Cc1ccc(NC(=O)CCNS(=O)(=O)c2ccc3c(c2)oc(=O)n3C)cc1	.	.	.	.	.	/	/	/	/
CCOC(=O)c1ccc(S(=O)(=O)Nc2cc(C(=O)O)ccc2Cl)cc1	.	.	.	.	7.2	.	.	/	/
Cc1cc(C(=O)Nc2ccc3ccccc3c2)c(C)o1	1.7	.	18.2	.	8.5	.	10.9	21.3	.
Cc1ccc(Nc2n[nH]c(C)c2[N+](=O)[O-])cc1C	1.0	4.4	19	.	11	.	6.3	22	.
CCN(CC)CCCC(C)Nc1nccc2cccc(Cl)c12 (stereo unspecified)	.	.	.	.	.	/	/	/	/
Oc1ccc(F)cc1-c1cc(-c2ccc3c(c2)OCCO3)n[nH]1	1.3	.	15	4.4	8.1	.	.	20	.
Oc1ccccc1-c1cc(-c2cccc(F)c2)n[nH]1	2.4	4.4	23.6	.	21.0	.	15.7	27.2	.
CC(C)CN1C(=O)C[C@@]2(C(=O)N(C)c3ccc(NS(=O)(=O)C4CC4)cc32)C1c1ccccc1 (stereo partly specified)	.	.	.	/	.	/	/	/	/
COc1cc(OC)cc(-c2cc3ccc(OC)cc3cn2)c1	0.9	.	16	.	6.7	.	6.6	19	.
COCCn1c(SCC(=O)N2CCCC2=O)nnc1-c1ccncc1	.	.	.	.	.	/	/	/	/
Clc1cccc(/C=N/Nc2ncnc3ccccc23)c1	1.8	.	13	.	11	.	7.1	18	.
COc1cccc(-c2sc3ccc(OC)cc3c2-c2ccc(OCCN3CCOCC3)cc2)c1	.	.	.	.	.	/	/	/	/
